Compound activity (PubChem BioAssay)
CBX7 inh = CBX7 chromodomain binding inhibitors, primary screen, biochemical, AlphaScreen. AID 1224903, 2016. AlphaScreen His6-CBX7 / biotin-H3K27me3 peptide binding; hits give low values. normalised signal (fraction of DMSO) (no concentration beside the values). Chromobox protein homolog 7 (Homo sapiens), O95931. 66,000 tested, 1.1% active; in the data active = normalised signal below about 0.5
Target sequence (O95931 whole entry, looked up): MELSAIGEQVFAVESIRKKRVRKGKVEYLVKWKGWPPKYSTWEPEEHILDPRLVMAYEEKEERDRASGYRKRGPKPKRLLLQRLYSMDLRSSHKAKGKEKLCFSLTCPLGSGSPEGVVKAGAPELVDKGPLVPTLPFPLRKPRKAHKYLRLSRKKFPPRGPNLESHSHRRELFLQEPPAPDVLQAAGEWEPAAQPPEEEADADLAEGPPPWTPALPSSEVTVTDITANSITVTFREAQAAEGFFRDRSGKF
Starred values were filed as active, the others as inactive. Many of the other results were omitted from the sample, so hits are more common in it than they were.

SMILES | CBX7 inh
O=C(Nc1ccc(-c2noc(-c3ccccc3Br)n2)cc1)c1ccc2c(c1)OCO2 | 1.2
COc1ccc(-c2nc(-c3ccccc3)c(-c3cccs3)[nH]2)c(OC)c1 | 0.54
CCN(CCCNC(=O)CCCN1C(=O)COc2ccc(C)cc21)c1cccc(C)c1 | 0.85
Cc1ccc(NC(=O)CCc2nnc3ccc(NCCCN4CCOCC4)nn23)cc1 | 1
CCCOC(=O)c1ccc(Nc2cc(C)nc3ccc(OC)cc23)cc1 | 1
COc1ccc(-c2csc(Nc3cccc(C(C)=O)c3)n2)cc1OC | 0.79
O=C(Nc1ccc(C(F)(F)F)cc1)c1cnc2ccccn2c1=O | 0.84
Cc1ccc(S(=O)(=O)Nc2cccc3cccnc23)cc1 | 0.085*
CCN(CCCNC(=O)c1cc2c(-c3ccc(OC)c(OC)c3)nn(C)c2s1)c1ccccc1 | 0.81
c1ccc(CNC2CCCc3c2[nH]c2ccc(-c4ccccc4)cc32)cc1 (stereo unspecified) | 0.67
O=C1c2[nH]nc(-c3ccccc3)c2C(c2ccccc2)N1c1ccccc1 (stereo unspecified) | 1
CCn1cnc2cc(NCc3cccc(OC)c3OC)ccc21 | 0.94
COc1ccc(-c2nc(-c3ccccc3)c(-c3ccc(F)cc3)[nH]2)c(OC)c1C | 0.48*
COc1ccc(NC(=O)CC2Sc3ccccc3NC2=O)cc1OC (stereo unspecified) | 0.98
Cc1ccc(OCc2nc(C#N)c(N3CCN(c4ccccc4)CC3)o2)cc1 | 0.46*
COc1ccccc1-c1nnc(NC(=O)c2ccc(S(=O)(=O)N3CC(C)OC(C)C3)cc2)o1 (stereo unspecified) | 0.68
CCOc1ccc(Nc2nc(-c3ccc(OC)c(F)c3)cs2)cc1 | 1
O=C(NCc1ccc(F)cc1)c1cc(Nc2cccc(C(F)(F)F)c2)nc2ccccc12 | 1.4
COc1ccccc1NC(=O)c1cnc2ccccn2c1=O | 0.82
Cc1ccc(Nc2ncc(C(=O)N3CCOCC3)c3ccccc23)cc1Cl | 1.1
O=C(NCCCn1ccnc1)c1ccc(C#Cc2ccccc2)cc1 | 0.11*
CCc1ccc(-c2nc(CSCC(=O)NC3CCCCCC3)c(C)o2)cc1 | 0.4*
COc1cccc(-n2c(-c3ccccc3F)nc3c(cnn3-c3ccc(C)cc3)c2=O)c1 | 0.6
COc1cc(OC)cc(C(=O)Nc2nc(-c3ccccc3)c(C)s2)c1 | 1.1
O=C(c1cnn(-c2ccccc2)c1-n1cccc1)N1CCC(C(=O)N2CCC3(CC2)OCCO3)CC1 | 1
SMILES | CBX7 inh
Cc1noc(/C=C/c2cccs2)c1S(=O)(=O)N1CCC(C(=O)Nc2ccc(Cl)cc2)CC1 | 1
Cc1ccc2[nH]c3c(c2c1)CCCC3NCCCO (stereo unspecified) | 1
COc1ccc(C(=O)NCCc2nc3ccccc3n2Cc2c(F)cccc2Cl)cc1OC | 1
CC1CCN(Cc2cc(Cl)c(O)c3ncccc23)CC1 | 0.0029*
CC1CCCC(NC(=O)Cc2cn(C)c3ccccc23)C1C (stereo unspecified) | 0.74
c1ccc(C(Cc2nc(-c3cccnc3)no2)c2ccccc2)cc1 | 0.93
COc1cccc(-c2nn(C)c3sc(C(=O)N4CCCc5ccccc54)cc23)c1 | 0.93
COc1ccccc1-c1nnc(NC(=O)c2ccc(S(=O)(=O)N3CCCC3)cc2)o1 | 0.62
CC(=O)N1CCc2cc(S(=O)(=O)NCC(=O)N3CCN(c4ccc(Cl)cc4)CC3)ccc21 | 1
COc1ccccc1NS(=O)(=O)c1ccc2c(c1)n(C)c(=O)c(=O)n2C | 1.2
COc1ccc(C(=O)Nc2ccc3oc(-c4cccnc4)nc3c2)cc1Cl | 1.1
O=S(=O)(Nc1nc2ccccc2nc1N1CCc2ccccc2C1)c1ccc(Br)cc1 | 0.4*
CC1CCN(CCCNC(=O)c2cnc(N3CCN(c4ncccn4)CC3)c3ccccc23)CC1 | 1.1
CCOC(=O)C1CCCN(C(=O)CCC(=O)Nc2ccc3nc(N4CCC(C)CC4)cc(C)c3c2)C1 (stereo unspecified) | 1
CCOc1ccc2nc(N3CCCC(C(=O)N4CCN(c5cccc(C)c5)C(C)C4)C3)sc2c1 (stereo unspecified) | 0.49*
Cc1ccc(C)c2[nH]c(=O)c(CCNC(=O)c3ccc(Cl)cc3)cc12 | 0.98
CCOc1ccc(-c2cc(C(=O)NCC3COc4ccccc4O3)c3ccccc3n2)cc1 (stereo unspecified) | 1
CN(C1CCCCC1)S(=O)(=O)c1ccc(C(=O)Nc2nnc(-c3ccccc3Cl)o2)cc1 | 0.91
Cc1ccc(Nc2c(-c3cccc(Br)c3)nc3cc(C)ccn23)cc1 | 0.79
CCOc1ccc2nc(N3CCCC(C(=O)NC(C)CC)C3)sc2c1 (stereo unspecified) | 1.1
O=C(CC1Sc2ccccc2NC1=O)Nc1ccc2c(c1)OCO2 (stereo unspecified) | 0.89
Cc1ccc(Oc2cc([N+](=O)[O-])cc3c2C(=O)Nc2ccccc2O3)cc1 | 0.58
CCn1c(C(=O)N2CCCC(C(=O)N3CCN(c4cccc(C)c4)C(C)C3)C2)cc2sccc21 (stereo unspecified) | 0.6
Cc1onc(-c2c(F)cccc2Cl)c1C(=O)Nc1ccccc1 | 1
Cc1ccc(-c2nnc(Nc3cccc(O)c3)c3ccccc23)cc1S(=O)(=O)NC(C)(C)C | 0.4*
SMILES | CBX7 inh
Cc1ccc2nc(-c3ccccc3)c(Nc3ccc4c(c3)OCCO4)n2c1 | 1.1
O=c1cc(N2CCC(Cc3ccccc3)CC2)[nH]c(=O)n1Cc1ccc(F)cc1 | 0.92
CCc1ccc2oc(-c3cccc(NC(=O)c4ncn[nH]4)c3)nc2c1 | 0.013*
COCCCNC(=O)c1ccc2c(c1)N(Cc1ccc(Cl)cc1)CCS2 | 0.87
CCOC(=O)c1ccc(NC(=O)COc2ccc(OC)cc2)cc1 | 1.3
COc1ccc(NCC(O)Cn2c(C)c(C)c3ccccc32)c(OC)c1 (stereo unspecified) | 0.55
Cc1[nH]c2ccccc2c(=O)c1CN1CCC(C)CC1 | 1.1
COc1ccc(CCNc2oc(COc3ccc(C)cc3)nc2C#N)cc1OC | 0.48*
Cc1cc(NC(=O)CSc2nnc(CNC(=O)c3c(F)cccc3Cl)o2)no1 | 0.029*
Cc1cccc(C)c1Nc1c(-c2ccccn2)nc2ccccn12 | 0.23*
CCCc1ccc(OCc2nc(-c3ccc(NC(=O)Cc4ccccc4OC)cc3)no2)cc1 | 1
COc1ccccc1N1CCN(Cc2cc(Br)c(O)c3ncccc23)CC1 | 0.013*
Cc1ccc(C(=O)Nc2ccc3nc(N4CCOCC4)cc(C)c3c2)cc1C | 1
Cc1ccc(-c2csc(N3CCN(Cc4ccc5c(c4)OCO5)CC3)n2)cc1 | 0.88
Cc1ccc(NC(=O)CN2C(=O)c3ccccc3C2=O)c(C(=O)c2ccccc2)c1 | 0.92
Cc1cccc2nc(-c3ccccn3)c(Nc3ccc4c(c3)OCCO4)n12 | 0*
CCOC(=O)c1cnc2c(OC)cccc2c1NCc1ccccc1OC | 0.99
Cc1ccc(NC(=O)CCc2nnc3ccc(NCc4ccc(F)cc4)nn23)cc1C | 0.98
Cc1cc(C)c(NC2c3ccccc3C(=O)N2c2ccccc2C)c(C)c1 (stereo unspecified) | 0.95
Cc1ccc(Nc2c(-c3ccc(Cl)cc3)nc3cc(C)ccn23)cc1 | 1
O=c1[nH]c2ccccc2nc1Cc1cccc(Oc2ccccc2)c1 | 0.94
CC(O)c1nc2ccccc2n1CCC1CCCCC1 (stereo unspecified) | 1
Cc1ccc(Nc2nc(-c3c(C)nc4ccccn34)cs2)cc1 | 0.9
CN(Cc1ccccc1)S(=O)(=O)c1ccc(C(=O)Nc2ccccc2-c2nc3ccccc3o2)cc1 | 1
Cc1ccccc1Oc1cc([N+](=O)[O-])cc2c1C(=O)Nc1cc(Cl)ccc1O2 | 0.084*
